Among the data in ChEMBL document CHEMBL1961873, “Compounds: GSK PKIS; Assays: Nanosyn kinase panel” (2012) are inhibition values, retold here.

For assay [1], the target named is T1, Tyrosine-protein kinase receptor TYRO3 (Homo sapiens) (UniProt Q06418).
T1 sequence (whole entry): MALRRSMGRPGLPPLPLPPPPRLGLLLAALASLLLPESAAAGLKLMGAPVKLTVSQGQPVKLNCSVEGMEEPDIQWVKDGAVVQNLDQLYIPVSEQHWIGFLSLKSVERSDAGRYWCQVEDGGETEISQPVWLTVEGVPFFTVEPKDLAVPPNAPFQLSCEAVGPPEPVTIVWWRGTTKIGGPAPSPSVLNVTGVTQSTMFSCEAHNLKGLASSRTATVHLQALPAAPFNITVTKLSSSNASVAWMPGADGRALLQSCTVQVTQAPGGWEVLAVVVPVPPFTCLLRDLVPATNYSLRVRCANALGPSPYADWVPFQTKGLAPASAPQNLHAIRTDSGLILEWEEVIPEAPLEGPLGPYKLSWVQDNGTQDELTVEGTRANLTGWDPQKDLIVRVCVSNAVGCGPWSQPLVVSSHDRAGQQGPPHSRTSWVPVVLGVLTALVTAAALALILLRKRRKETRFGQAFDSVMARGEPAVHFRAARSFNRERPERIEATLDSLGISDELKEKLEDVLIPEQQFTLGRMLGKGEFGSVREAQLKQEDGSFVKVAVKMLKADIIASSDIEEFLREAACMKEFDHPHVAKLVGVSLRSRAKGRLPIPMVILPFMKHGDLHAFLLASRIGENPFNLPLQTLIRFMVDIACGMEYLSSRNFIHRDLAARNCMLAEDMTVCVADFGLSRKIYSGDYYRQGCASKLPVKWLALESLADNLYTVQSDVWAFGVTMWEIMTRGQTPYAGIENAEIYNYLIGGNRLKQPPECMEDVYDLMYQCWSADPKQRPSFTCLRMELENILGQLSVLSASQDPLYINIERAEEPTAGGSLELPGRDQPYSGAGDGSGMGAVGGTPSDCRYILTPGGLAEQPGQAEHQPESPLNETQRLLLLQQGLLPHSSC
To be noted: at 1 µM.

The target in assay [2] is Tyrosine-protein kinase Yes (Homo sapiens) (UniProt P07947). To be noted: at 0.1 µM.
For assay [3] the target is unchanged. To be noted: at 1 µM.
In assay [4] the target is T2, Tyrosine-protein kinase ZAP-70 (Homo sapiens) (UniProt P43403).
T2 sequence (whole entry): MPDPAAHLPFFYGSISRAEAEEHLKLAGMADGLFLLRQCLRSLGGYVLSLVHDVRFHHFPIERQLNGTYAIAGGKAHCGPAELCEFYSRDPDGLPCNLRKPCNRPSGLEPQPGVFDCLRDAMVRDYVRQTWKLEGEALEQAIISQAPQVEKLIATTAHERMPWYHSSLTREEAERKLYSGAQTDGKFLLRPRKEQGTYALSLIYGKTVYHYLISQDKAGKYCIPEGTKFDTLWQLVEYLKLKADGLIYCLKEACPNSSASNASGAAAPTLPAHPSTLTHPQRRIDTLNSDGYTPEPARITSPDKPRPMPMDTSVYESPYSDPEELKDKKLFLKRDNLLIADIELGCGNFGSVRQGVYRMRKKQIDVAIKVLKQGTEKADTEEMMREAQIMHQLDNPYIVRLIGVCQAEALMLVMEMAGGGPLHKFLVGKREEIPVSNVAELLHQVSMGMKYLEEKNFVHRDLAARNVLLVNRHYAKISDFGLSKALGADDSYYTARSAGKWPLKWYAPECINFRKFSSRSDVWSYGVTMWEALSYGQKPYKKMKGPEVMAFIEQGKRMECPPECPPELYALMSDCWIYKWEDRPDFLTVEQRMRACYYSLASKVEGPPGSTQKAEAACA
The note with it: at 0.1 µM.

Assay [5] concerns the target T2, Tyrosine-protein kinase ZAP-70 (Homo sapiens). To be noted: at 1 µM.
The target in assay [6] is Serine/threonine-protein kinase B-raf (Homo sapiens) (UniProt P15056). The note with it: at 0.1 µM.
For assay [7] the target is unchanged. To be noted: at 1 µM.
Assay [8] deals with Serine/threonine-protein kinase B-raf (Homo sapiens), P15056 [V600E]. The note with it: at 0.1 µM.
Assay [9] shares this test system. The note with it: at 1 µM.
The target in assay [10] is RAF proto-oncogene serine/threonine-protein kinase (Homo sapiens) (UniProt P04049). To be noted: at 0.1 µM.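 Also: values are mean CRAF kinase inhibition from profiling of the GSK Published Kinase Inhibitor Set.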
RAF proto-oncogene serine/threonine-protein kinase (Homo sapiens), sequence (P04049 whole entry): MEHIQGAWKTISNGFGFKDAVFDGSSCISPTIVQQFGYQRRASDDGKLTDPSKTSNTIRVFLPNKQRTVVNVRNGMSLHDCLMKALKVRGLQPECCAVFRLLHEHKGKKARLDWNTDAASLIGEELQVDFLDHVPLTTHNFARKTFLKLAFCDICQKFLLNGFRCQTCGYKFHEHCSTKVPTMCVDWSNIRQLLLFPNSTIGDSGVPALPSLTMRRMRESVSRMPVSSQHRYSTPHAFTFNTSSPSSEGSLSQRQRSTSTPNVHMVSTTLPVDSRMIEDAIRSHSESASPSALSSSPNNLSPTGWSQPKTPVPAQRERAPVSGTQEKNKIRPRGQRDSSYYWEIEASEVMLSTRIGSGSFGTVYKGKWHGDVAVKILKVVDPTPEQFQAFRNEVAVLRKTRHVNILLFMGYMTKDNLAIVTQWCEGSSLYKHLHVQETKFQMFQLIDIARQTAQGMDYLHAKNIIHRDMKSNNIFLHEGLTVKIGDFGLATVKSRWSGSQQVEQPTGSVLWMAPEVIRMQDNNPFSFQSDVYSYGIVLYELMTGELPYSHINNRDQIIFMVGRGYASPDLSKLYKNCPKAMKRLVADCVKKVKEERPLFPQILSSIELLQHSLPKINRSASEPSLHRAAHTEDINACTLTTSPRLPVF

Tyrosine-protein kinase Yes (Homo sapiens), sequence (P07947 2-543 limits assumed): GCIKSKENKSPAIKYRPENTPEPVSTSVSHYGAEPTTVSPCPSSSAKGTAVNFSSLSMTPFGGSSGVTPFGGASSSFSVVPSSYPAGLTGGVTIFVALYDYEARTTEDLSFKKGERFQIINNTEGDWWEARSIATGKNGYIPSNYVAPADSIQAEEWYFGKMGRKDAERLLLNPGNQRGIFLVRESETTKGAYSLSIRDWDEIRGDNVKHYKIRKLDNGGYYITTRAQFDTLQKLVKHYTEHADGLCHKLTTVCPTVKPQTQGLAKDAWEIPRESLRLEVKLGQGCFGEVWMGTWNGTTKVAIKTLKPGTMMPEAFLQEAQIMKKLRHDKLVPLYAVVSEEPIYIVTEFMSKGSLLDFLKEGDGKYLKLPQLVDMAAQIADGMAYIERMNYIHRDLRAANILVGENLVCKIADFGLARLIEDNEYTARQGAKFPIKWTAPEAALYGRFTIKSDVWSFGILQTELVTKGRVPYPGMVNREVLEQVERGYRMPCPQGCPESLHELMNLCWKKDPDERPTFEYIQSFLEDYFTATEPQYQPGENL
Serine/threonine-protein kinase B-raf (Homo sapiens), P15056 [V600E], sequence (P15056 whole entry V600E): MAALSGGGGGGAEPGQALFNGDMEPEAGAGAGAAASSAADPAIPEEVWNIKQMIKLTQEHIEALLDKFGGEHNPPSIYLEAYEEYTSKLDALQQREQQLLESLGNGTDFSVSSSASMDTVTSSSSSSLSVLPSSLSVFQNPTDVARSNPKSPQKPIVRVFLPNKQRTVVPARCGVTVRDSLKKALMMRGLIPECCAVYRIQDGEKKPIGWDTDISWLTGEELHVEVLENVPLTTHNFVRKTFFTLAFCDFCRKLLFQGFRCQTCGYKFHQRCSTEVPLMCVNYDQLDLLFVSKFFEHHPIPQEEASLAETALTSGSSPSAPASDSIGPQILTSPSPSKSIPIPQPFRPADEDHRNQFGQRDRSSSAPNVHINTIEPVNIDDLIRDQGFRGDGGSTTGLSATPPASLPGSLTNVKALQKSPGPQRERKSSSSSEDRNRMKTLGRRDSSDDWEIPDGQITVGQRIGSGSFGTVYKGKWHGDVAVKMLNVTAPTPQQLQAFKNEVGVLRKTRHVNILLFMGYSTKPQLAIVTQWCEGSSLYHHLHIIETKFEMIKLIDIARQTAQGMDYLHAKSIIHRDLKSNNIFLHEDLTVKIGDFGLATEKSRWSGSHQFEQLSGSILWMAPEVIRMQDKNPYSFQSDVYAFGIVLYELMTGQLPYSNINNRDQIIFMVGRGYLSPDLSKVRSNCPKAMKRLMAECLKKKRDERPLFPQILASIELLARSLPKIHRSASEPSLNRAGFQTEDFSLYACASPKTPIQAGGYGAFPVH
Serine/threonine-protein kinase B-raf (Homo sapiens), sequence (P15056 whole entry): as the sequence (P15056 whole entry V600E) above, with E600V counted along it

On to `NS(=O)(=O)c1ccc(N/N=C2\C(=O)Nc3ccc(Cl)cc32)cc1`, for which the inhibition – broadly, the change of the read-out against control, counted positive when it falls – came out at 5.46% in assay [1]; 1.72% in assay [2]; 3.69% in [3]; 1.01% in [4]; 3.02% in [5]; 4.45% in assay [6]. The inhibition in [7] is 4.35%; in assay [8], 5.27%; in assay [9] it was 4.36%; in [10], -0.52%.
As for `Cc1cc(Cl)cc2c1NC(=O)C2=NNc1ccc(S(N)(=O)=O)cc1`, the inhibition in assay [1] came to 3.93%; in assay [2] it was 0.95%; in [3], 2.2%; in assay [4], 1.82%; in assay [5], 1.81%; in [6], 4.13%. The inhibition in [7] was found to be 1.81%; in assay [8], 4.19%; in assay [9], 2.74%; in assay [10] it was 0.2%.
In the case of `CN(c1ccc(NC(=O)Nc2ccc(OC(F)(F)F)cc2)cc1)c1ccnc(Nc2cccc(S(N)(=O)=O)c2)n1`, the inhibition in [1] was 27.2%; in assay [2], 15.5%; in assay [3], 65.2%; in assay [4], -0.16%; in [5], 3.87%; in [6] it was 5.02%. Moreover, the inhibition in assay [7] was 22.7%; in assay [8], 4.82%; in assay [9], 18%; in [10], -2.25%.
For the molecule `COc1cc(Nc2nccc(-c3cnn4ncccc34)n2)cc(OC)c1`, the inhibition is 14.9% in assay [1]; 9.16% in [2]; 39.8% in assay [3]; 4.5% in [4]; 14.2% in assay [5]; 3.83% in assay [6]. Also, the inhibition in assay [7] was 28.9%; in [8], 4.91%; in assay [9], 28.7%; in assay [10], -0.8%.
Regarding `N#Cc1c(NC(=O)c2ccccc2F)sc2c1CCCC2`, the inhibition is -1.16% in assay [1]; 2.43% in [2]; -1.67% in assay [3]; -3.51% in assay [4]; 0.2% in [5]; -1.34% in [6]. Besides, the inhibition was -1.56% in assay [7], -0.04% in [8], 1.18% in assay [9] and -2.08% in assay [10].
Regarding `COc1ccc(-c2nn3ncccc3c2-c2ccnc(Nc3cccc(C(F)(F)F)c3)n2)cc1`, the inhibition in assay [1] is 4.06%; in [2], 26.3%; in assay [3], 79.8%; in [4], -0.73%; in [5], 1.1%; in assay [6] it was 4.3%. Besides, the inhibition was 6.08% in [7], 4.63% in assay [8], 4.39% in assay [9] and -2.4% in [10].
Turning to `CCS(=O)(=O)c1ccc(OC)c(Nc2ncc(-c3cccc(OC)c3)o2)c1`, the inhibition in assay [1] is 40.6%; in assay [2], 34.5%; in assay [3], 80.2%; in assay [4] it was -1.53%; in assay [5] it was -2.95%; in assay [6] it was 1.82%. The inhibition was 5.54% in [7], 1.52% in [8], 4.88% in [9] and 5.24% in assay [10].
On to `OCc1ccc(-c2nc(-c3ccccn3)c(-c3ccc4c(c3)OCO4)[nH]2)cc1`, for which the inhibition in assay [1] is 1.02%; in assay [2], 1.58%; in assay [3], -0.01%; in assay [4], 1.4%; in [5], 0.81%; in assay [6], 5.65%. Besides, the inhibition in [7] was 7.13%; in assay [8] it was 6.24%; in assay [9], 7.48%; in assay [10], -1.74%.
`COc1cc(/C=N/Nc2ncnc3c2cnn3C(C)C)ccc1O`: the inhibition in [1] turned out to be 25.9%; in [2], 11.9%; in assay [3] it was 50.8%; in [4], 1.87%; in [5], 4.45%; in assay [6], 2.16%. Besides, the inhibition came to 2.26% in assay [7], 2.21% in assay [8], 1.64% in assay [9] and 9.62% in assay [10].
As for `CN(C)C(=O)O[C@H]1CN[C@H](C#Cc2cc3ncnc(Nc4ccc(OCc5cccc(F)c5)c(Cl)c4)c3s2)C1`, the inhibition in [1] is 2.13%; in assay [2], 1.37%; in assay [3], 3.86%; in assay [4], 0.97%; in assay [5] it was 3.33%; in assay [6], 3.09%. Further, the inhibition in assay [7] is 6.19%; in assay [8], 3.55%; in assay [9], 5.77%; in assay [10] it was 3.11%.
Regarding `Oc1cccc(-c2nc(-c3ccccc3)[nH]c2-c2ccncc2)c1`, the inhibition in assay [1] is 9.74%; in assay [2], 4.12%; in assay [3] it was 21.9%; in assay [4], 3.06%; in assay [5] it was 3.35%; in [6] it was 14.5%. The inhibition in [7] turned out to be 30%; in assay [8], 12.8%; in assay [9], 28.9%; in assay [10] it was 1.16%.
With `Nc1nccc(C#Cc2cncnc2Nc2ccc(OCc3cccc(F)c3)c(Cl)c2)n1`, the inhibition in [1] is 3.66%; in assay [2], -0.62%; in [3], 5.85%; in assay [4], 1.97%; in [5] it was 3.29%; in [6] it was 3.49%. Further, the inhibition is 6.72% in [7], 3.75% in [8], 5.29% in [9] and -0.89% in assay [10].
Consider `O=S(=O)(CCOCc1ccc(-c2ccc3ncnc(Nc4ccc(OCc5cccc(F)c5)c(Cl)c4)c3c2)o1)c1ccccc1`, for which the inhibition in assay [1] is -0.33%; in [2] it was -1.93%; in assay [3] it was 2.61%; in assay [4] it was -5.44%; in assay [5] it was 0.81%; in assay [6], 2.33%. Also, the inhibition in [7] is 3.21%; in [8] it was 2.43%; in assay [9] it was 3.05%; in assay [10], -0.94%.
Regarding `Cc1ccc2c(-c3ccnc(Nc4ccc5c(c4)OCCO5)n3)c(-c3ccc(C(F)(F)F)cc3)nn2n1`, the inhibition is 2.41% in [1]; 6.79% in [2]; 46.8% in [3]; -2.2% in assay [4]; 1.38% in assay [5]; 0.83% in assay [6]. For the same molecule, the inhibition in [7] was determined as 1.14%; in assay [8], 0.62%; in [9] it was 1.44%; in assay [10], 4.51%.
For the molecule `COC(=O)c1ccc2c(c1)C(=Cc1cc(Br)c(O)c(Br)c1)C(=O)N2`, the inhibition in assay [1] is 12.4%; in [2] it was 0.08%; in assay [3], 12.2%; in assay [4], 3.31%; in assay [5], 5.41%; in [6], 9.11%. Besides, the inhibition was found to be 19.7% in assay [7], 7.27% in assay [8], 18.2% in [9] and 3.01% in assay [10].
`CCn1c(-c2nonc2N)nc2ccc(F)cc21`: the inhibition in assay [1] was determined as 5.61%; in assay [2], 4.26%; in [3], 8.39%; in assay [4], 3.33%; in assay [5], 2.76%; in assay [6], 8.45%. Further, the inhibition in assay [7] was 7.77%; in [8], 9.84%; in [9], 7.05%; in assay [10], -0.53%.
